Experimental findings from the supplement of paper PMC10849652 are described below.

Assay in all cases: log2 fold change, soluble protein after heating vs DMSO (PISA); higher = thermal stabilisation; K562 lysate, 10 uM; active = over 0.2 and 3.5 SD of the protein, either way, in both replicates (recomputed)
Compound in experiment [1]: CC1=C2C(=CC=C1)N=C(N(C2=O)C3=CC=CC=C3C)CN4C=NC5=C(N=CN=C54)N
A digest of the protocol:
(§1)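 Dounce homogenisation of K562 pellets in PBS pH 7.4 with 1 mM MgCl2 produced a crude extract, used at 1 mg/mL protein. Exposure to 10 μM compound lasted 30 min, and aliquots were then heated for 3 min across 48°C-58°C, pooled and brought to 0.5% NP-40 at 4°C. The supernatant after 21,000xg for 90 min was quantified by TMTpro 16plex LC-MS/MS with channel sums equalised. Duplicate values are given as log-two fold change in thermal stability relative to solvent controls.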

Compound in experiment [2]: Cc1sc2c(c1C)C(c1ccc(Cl)cc1)=N[C@@H](CC(=O)OC(C)(C)C)c1nnc(C)n1-2
Summed up: as §1

Compound in experiment [3]: c1ccc([C@@H]2C[C@H]2NC2CCNCC2)cc1
Summed up:
as §1

Compound in experiment [4]: C1=CC=C(C=C1)[C@H](COC2=CC3=C(C=C2)NC(=O)N3)NC(=O)C4=CC=CN(C4=O)CC5=CC(=C(C=C5)F)F
A digest of the protocol: as §1

Compound in experiment [5]: CC1=C(SC2=C1C(=N[C@H](C3=NN=C(N32)C)CC(=O)N)C4=CC=C(C=C4)Cl)C
Summed up: as §1

The full data set covers some 8,800 targets. This sample favours those with a hit. About 0.5% of all pairs of compound and target were hits. Unmarked numbers belong to inactive results.

UniProt Q96CQ1, sequence (Q96CQ1 whole entry, looked up): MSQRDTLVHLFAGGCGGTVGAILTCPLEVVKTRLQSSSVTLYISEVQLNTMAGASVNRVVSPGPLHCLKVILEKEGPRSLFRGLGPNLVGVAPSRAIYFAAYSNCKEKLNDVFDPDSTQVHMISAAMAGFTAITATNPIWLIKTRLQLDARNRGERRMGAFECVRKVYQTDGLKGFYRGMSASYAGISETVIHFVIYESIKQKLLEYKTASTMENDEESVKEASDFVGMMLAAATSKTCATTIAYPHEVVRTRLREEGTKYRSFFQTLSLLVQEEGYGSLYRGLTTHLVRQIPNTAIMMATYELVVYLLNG
UniProt P49675, sequence (P49675 whole entry, looked up): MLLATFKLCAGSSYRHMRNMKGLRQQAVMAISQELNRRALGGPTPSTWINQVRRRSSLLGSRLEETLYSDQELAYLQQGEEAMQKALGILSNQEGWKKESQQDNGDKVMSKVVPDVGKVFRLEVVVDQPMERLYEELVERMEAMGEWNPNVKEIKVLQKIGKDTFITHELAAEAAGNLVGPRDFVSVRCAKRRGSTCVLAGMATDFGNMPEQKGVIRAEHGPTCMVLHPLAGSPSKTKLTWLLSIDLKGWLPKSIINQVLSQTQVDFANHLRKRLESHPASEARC
UniProt O60225, sequence (O60225 whole entry, looked up): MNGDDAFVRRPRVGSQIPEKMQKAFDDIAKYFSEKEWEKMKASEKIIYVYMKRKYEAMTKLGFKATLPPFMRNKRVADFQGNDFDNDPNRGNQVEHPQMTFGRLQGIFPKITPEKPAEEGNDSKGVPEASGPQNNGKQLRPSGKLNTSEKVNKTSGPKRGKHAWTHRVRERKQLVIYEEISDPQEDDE
UniProt Q96BI1, sequence (Q96BI1 whole entry, looked up): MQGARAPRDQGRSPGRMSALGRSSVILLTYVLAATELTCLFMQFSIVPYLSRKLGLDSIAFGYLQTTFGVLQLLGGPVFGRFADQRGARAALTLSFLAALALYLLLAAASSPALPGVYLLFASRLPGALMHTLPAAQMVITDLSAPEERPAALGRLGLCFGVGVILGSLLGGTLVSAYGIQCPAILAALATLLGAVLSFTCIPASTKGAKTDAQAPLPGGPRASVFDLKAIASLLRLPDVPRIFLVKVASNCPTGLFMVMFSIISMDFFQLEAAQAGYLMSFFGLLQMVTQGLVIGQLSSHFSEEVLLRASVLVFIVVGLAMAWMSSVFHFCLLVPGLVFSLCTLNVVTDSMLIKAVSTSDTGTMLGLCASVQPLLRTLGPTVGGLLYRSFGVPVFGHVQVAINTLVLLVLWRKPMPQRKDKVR
UniProt O95149, sequence (O95149 whole entry, looked up): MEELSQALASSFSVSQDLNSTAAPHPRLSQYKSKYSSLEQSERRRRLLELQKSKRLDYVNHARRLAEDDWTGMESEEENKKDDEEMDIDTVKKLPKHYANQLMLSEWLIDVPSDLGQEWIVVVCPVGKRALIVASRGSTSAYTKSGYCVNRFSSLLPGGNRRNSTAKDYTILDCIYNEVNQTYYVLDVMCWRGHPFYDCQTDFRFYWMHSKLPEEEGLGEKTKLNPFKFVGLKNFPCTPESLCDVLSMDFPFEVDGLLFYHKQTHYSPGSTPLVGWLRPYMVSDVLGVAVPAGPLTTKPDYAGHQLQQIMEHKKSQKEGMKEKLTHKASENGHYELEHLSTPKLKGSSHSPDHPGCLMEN
UniProt Q8N196, sequence (Q8N196 whole entry, looked up): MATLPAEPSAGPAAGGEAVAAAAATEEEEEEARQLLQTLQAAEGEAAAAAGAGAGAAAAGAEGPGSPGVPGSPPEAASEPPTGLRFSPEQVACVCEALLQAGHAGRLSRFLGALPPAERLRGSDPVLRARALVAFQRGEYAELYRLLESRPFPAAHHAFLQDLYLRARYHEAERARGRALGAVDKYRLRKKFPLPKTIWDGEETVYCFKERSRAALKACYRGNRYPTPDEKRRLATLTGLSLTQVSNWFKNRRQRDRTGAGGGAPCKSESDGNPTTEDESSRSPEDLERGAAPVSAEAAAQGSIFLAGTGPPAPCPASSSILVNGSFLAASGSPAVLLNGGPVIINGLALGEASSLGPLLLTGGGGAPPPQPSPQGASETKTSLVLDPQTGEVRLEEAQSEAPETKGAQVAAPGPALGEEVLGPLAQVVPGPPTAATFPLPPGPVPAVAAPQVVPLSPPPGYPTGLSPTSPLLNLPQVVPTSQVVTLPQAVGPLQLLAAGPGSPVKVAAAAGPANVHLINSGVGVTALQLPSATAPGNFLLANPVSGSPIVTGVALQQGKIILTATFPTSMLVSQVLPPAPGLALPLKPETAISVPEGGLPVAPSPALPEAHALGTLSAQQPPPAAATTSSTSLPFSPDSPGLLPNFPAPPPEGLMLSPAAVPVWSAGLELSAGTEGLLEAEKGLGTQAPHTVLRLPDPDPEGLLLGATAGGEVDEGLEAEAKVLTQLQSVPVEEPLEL
UniProt Q9UEE5, sequence (Q9UEE5 whole entry, looked up): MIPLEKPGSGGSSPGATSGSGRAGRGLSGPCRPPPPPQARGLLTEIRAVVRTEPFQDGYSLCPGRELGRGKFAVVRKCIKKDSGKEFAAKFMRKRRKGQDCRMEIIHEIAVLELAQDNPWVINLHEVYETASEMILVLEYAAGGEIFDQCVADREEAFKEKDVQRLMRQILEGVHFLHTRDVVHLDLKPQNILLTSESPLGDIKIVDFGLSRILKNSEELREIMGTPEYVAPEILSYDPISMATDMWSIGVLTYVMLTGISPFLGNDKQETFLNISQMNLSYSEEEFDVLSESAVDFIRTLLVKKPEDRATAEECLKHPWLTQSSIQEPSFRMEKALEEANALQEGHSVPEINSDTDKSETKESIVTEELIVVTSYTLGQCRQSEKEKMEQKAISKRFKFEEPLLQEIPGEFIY
UniProt Q9P289, sequence (Q9P289 whole entry, looked up): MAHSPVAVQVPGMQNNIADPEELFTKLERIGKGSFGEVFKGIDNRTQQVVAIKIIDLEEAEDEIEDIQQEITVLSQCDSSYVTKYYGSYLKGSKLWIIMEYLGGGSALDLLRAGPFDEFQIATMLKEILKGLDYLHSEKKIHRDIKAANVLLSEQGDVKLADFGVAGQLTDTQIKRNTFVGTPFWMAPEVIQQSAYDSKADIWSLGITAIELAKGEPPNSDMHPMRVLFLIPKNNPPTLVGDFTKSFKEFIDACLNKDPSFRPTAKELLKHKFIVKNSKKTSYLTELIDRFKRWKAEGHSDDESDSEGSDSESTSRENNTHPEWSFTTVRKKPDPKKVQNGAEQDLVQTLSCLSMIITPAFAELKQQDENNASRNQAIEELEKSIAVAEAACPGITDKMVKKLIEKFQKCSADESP
UniProt Q9Y2H1, sequence (Q9Y2H1 whole entry, looked up): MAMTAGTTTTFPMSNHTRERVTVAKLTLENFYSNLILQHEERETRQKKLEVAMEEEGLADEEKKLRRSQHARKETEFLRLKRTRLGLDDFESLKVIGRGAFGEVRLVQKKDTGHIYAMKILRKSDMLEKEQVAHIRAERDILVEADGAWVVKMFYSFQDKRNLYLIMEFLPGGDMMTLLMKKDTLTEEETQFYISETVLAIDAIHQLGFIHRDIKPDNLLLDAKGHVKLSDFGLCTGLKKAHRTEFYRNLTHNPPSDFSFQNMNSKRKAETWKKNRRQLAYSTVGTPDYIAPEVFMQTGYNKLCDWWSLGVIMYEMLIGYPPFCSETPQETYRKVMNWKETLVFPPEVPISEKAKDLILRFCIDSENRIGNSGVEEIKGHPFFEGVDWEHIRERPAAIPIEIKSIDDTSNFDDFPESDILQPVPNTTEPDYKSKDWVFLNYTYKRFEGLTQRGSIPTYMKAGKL

With STAR (UniProt P49675), the results for the log2 fold change in experiment [1], in experiment [2] and in experiment [3] were 0.048, -0.077 and -0.028, respectively.

Consider TARDBP (UniProt K7EN94), for which, in experiment [1], the log2 fold change was 0.319.

With SLC25A36 (UniProt Q96CQ1), the log2 fold change is 0.013 in experiment [1], 0.035 in experiment [2] and 0 in experiment [3].

As to STK26 isoform 3 (UniProt Q9P289), in experiment [2], the log2 fold change was 0.166.

For SSX5 isoform 2 (UniProt O60225), the log2 fold change in experiment [4] was 0.022; in experiment [5] it was 0.03; in experiment [1] it was -0.157; in experiment [3], -0.253.

Regarding SLC22A18 (UniProt Q96BI1), the log2 fold change was 0.07 in experiment [4], 0.048 in experiment [5], -0.036 in experiment [1] and -0.088 in experiment [3].

Take SNUPN (UniProt O95149): the log2 fold change is -0.013 in experiment [4], -0.018 in experiment [5], 0.047 in experiment [1] and -0.02 in experiment [3].

In the case of SIX5 (UniProt Q8N196), the log2 fold change was -0.011 in experiment [4], 0.034 in experiment [5], -0.037 in experiment [2] and 0.209 in experiment [3].

Consider STK17A (UniProt Q9UEE5), for which the log2 fold change in experiment [3] is 0.148.

STK38L (UniProt Q9Y2H1): the log2 fold change in experiment [2] is -0.031.
